Only some compounds are listed: those with a hit (about 4.1% of all), similar ones and a draw of the others.
EBV LMP1 NFkB = EBV LMP1-driven NF-kappaB luciferase reporter inhibitors, primary screen, cell-based, luminescence, single point. LMP1-induced NF-kappaB luciferase reporter cells. inhibition, % at 12.5 µM. 350,000 compounds, 0.69% hits; in the data active = inhibition above about 41%; inconclusive = no clear call, values can overlap the other calls
TROY signal inh = inhibitors of TROY-driven NF-kB signaling, primary screen, Q293 LMP1-TROYcd cells, NF-kB luciferase, uHTS. inhibition, % at 10 µM. Q293 LMP1-TROYcd NF-kB luciferase reporter, 4 h. 360,000 compounds, 0.98% hits;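 active = compounds whose plate-normalised and pattern-corrected inhibition of the luciferase reporter signal at the single screening dose is 50% or more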
MITF TRPM1 inh = inhibitors of MITF-dependent TRPM1 promoter reporter, primary screen, cell-based, SK-MEL-5, single point, luciferase. SK-MEL-5 TRPM1 promoter luciferase, 24 h. inhibition, % at 12.5 µM. 330,000 compounds, 0.83% hits. AID 488899, 2010;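 active = mean inhibition across replicates of 60% or more, whatever share of single replicates reaches that level; inconclusive = some that reach 60%, reason not given; inactive = mean inhibition across replicates below 60%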
Shn3 inh set2 = reduction of Shn3 3'UTR firefly luciferase signal, primary screen, Schnurri-3 inhibitor project, cell-based, Clone20 osteoblasts, set 2 | AID 588674, 2011 | inhibition, % at 12.5 µM | 360,000 compounds, 0.52% hits | Clone20 osteoblast Shn3 3'UTR firefly luciferase, 24 h;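 active = mean inhibition of at least 75% with every replicate also reaching 75%; inconclusive = mean inhibition at least 75% but some replicate below; inactive = mean inhibition below 75%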
Peg3 prom inh = Peg3 promoter-driven luciferase inhibitors, primary screen, cell-based, HeLa, luciferase luminescence; AID 588405, 2011; inhibition, % at 20 µM; 360,000 compounds, 1.7% hits; HeLa PEG-Prom luciferase reporter, overnight;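 active = inhibition of at least 50% at 20 µM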
TWEAK Fn14 block = inhibitors of TWEAK-Fn14 signaling, primary screen, luciferase reporter cells, uHTS; TWEAK-stimulated Fn14 reporter cells, luciferase luminescence, 8 h; inhibition, % at 10 µM; 360,000 compounds, 2% hits; AID 1159606, 2016; in the data active = inhibition above about 50%
Of the large screens only hits and unclear results are named; the others gave an inactive call.

O=S(=O)(Nc1nc2ccccc2nc1Cl)c1ccccc1C(F)(F)F	TWEAK Fn14 block 50
CC1(C)c2[nH]c3ccccc3c2C[C@@H]2C(=O)N(Cc3ccccc3Cl)C(=O)N21	TWEAK Fn14 block 51
CCN1CCN(CC(=O)Nc2sc3c(c2C#N)CCC(C)C3)CC1 (stereo not drawn)	TWEAK Fn14 block 78 (no result: TROY signal inh)
O=C1/C(=C/N(C(=O)c2ccco2)c2ccc(Cl)cc2)Sc2ccccc21	TROY signal inh 60, TWEAK Fn14 block 83
Clc1ccc(-c2nc3n(n2)Cc2ccccc2-3)cc1	TWEAK Fn14 block 51.7
COc1cc(NC(=O)COC(=O)CCOc2ccc(C)cc2)cc(OC)c1	none
CC(C)n1cc(/C=C2\NC(=O)N(c3cccc(Cl)c3)C2=O)c2ccccc21	none
c1csc(CNc2nc(Oc3ccncc3)c3sccc3n2)c1	none (no result: EBV LMP1 NFkB, MITF TRPM1 inh)
O=c1c2cnn(-c3ccccc3)c2nc(-c2ccco2)n1-c1ccccc1	TWEAK Fn14 block 55
COc1cccc(C(=O)NCCNC(=O)c2ccc(C)nc2)c1	none
COCCn1c(C)cc(/C=C2/NC(=O)N(c3cccc(Cl)c3)C2=O)c1C	TROY signal inh 81, TWEAK Fn14 block 82
CCOC(=O)Cn1c(=O)c2c(nc3n2CCCCN3c2ccc(C)cc2)n(C)c1=O	none
CC(C)(C)[C@H]1COC(=O)CCC/C=C/C[C@H](CC(=O)NCCO)C(=O)N1	none
CN(C)CCOc1nc(-c2ccccc2)nc2c1oc1ccccc12	Peg3 prom inh 100
COc1ccc(C(=O)Nn2c(C)nc3ccccc3c2=O)cc1	none
Cc1ccc(C(C[N+](=O)[O-])c2c(-c3ccccc3O)[nH][nH]c2=O)cc1 (stereo not drawn)	Peg3 prom inh 96
Cc1ccc(C(=O)O/N=C(\N)c2ccccc2)c(Cl)c1	TROY signal inh 82, TWEAK Fn14 block 96
Cc1ccc(C(=O)N2CCC(n3nccc3NC(=O)C3CCOC3)CC2)cc1 (stereo not drawn)	none
Cc1nc(COc2ccc(C(=O)NCc3ccccc3CN3CCCCC3)cc2)cs1	none
Cc1cc(C(=O)N2CCC2(C)C(=O)Nc2cccc3c2CCCC3)nn1C (stereo not drawn)	none (no result: EBV LMP1 NFkB, MITF TRPM1 inh)
CN(CC(=O)Nc1cccnc1)S(=O)(=O)c1ccc(Br)cc1	EBV LMP1 NFkB 50
Cc1nc(SCC(=O)Nc2ccc(CN3CCCC3)cc2)c2c(C)c(C)sc2n1	MITF TRPM1 inh 76.6, Peg3 prom inh 84.6
CCCSc1nc2cc(S(=O)(=O)N3CCOCC3)ccc2n1CC	EBV LMP1 NFkB 67
CN(C)CC(=O)c1c(N)n(Cc2ccccc2)c(=O)n(C)c1=O	none
Cn1c(NCC(O)c2ccccc2)nc2c1c(=O)n(Cc1ccc(Cl)c(Cl)c1)c(=O)n2C (stereo not drawn)	TROY signal inh 54, Peg3 prom inh 53 (no result: Shn3 inh set2)
COc1ccc(C(=O)C(CN2CCOCC2)c2ccccc2)cc1 (stereo not drawn)	EBV LMP1 NFkB inconclusive, MITF TRPM1 inh 83, Shn3 inh set2 89, Peg3 prom inh 98
C=CCn1c(C)cc(C(=O)CSc2nc3ccccc3[nH]2)c1C	TWEAK Fn14 block 80
COc1ccc(C(C)(C)NC(=O)C2CCC(=O)N(C3CC3)C2)cc1OC (stereo not drawn)	none
CC1=NNC(=O)/C1=C\c1cn(-c2ccccc2)nc1-c1cccs1	TROY signal inh 88, MITF TRPM1 inh 98, Peg3 prom inh 115, TWEAK Fn14 block 109
CCC1CCCCN1CCCNC(=O)C1CCCN(S(=O)(=O)N2CC(C)CC(C)C2)C1 (stereo not drawn)	none
Cc1c(C(C)C)c(=O)n(-c2ccc(S(=O)(=O)N3CCOCC3)cc2)n1C	none
CCS(=O)(=O)c1ccc(OC)c(N=Nc2ccc(O)c3ncccc23)c1	none
CCN(CC)c1ccc(/C=C/c2cccc[n+]2C)c(OC)c1	MITF TRPM1 inh 68, Shn3 inh set2 89
Cc1ccc(NC(=O)CCCn2nc(C)c3c(C)n(-c4ccccc4)nc3c2=O)c(Cl)c1	none
Oc1[nH]c2ccccc2c1N=NC(=S)N1CCOCC1	MITF TRPM1 inh 92, Peg3 prom inh 53, TWEAK Fn14 block 104 (no result: Shn3 inh set2)
c1cncc(-c2nnc(-c3cccnc3)nn2)c1	none
Cc1nc2c3ccccc3nc(NNC(=O)CCC(=O)N3CCCC(C)C3)n2n1 (stereo not drawn)	none
CC(=O)c1cccc(NC(=O)COC(=O)Cn2cnc3ccccc32)c1	none
COC(=O)c1cc(S(=O)(=O)NCC2CCN(Cc3cc(C)ccc3C)CC2)c[nH]1	none
O=C1N(c2ccccc2C(F)(F)F)OC1(Cc1ccccc1)c1ccccc1 (stereo not drawn)	Peg3 prom inh 58
Cn1c(=O)n(CCc2ccccc2)c(=O)c2c1nc1n2CCCN1CCc1ccccc1	Peg3 prom inh 69
Cc1ccc(NC(=O)CCC(=O)c2cccs2)nc1	none
CC1CCc2c(sc(NC(=O)CSc3ncn[nH]3)c2C#N)C1 (stereo not drawn)	MITF TRPM1 inh 62, TWEAK Fn14 block 72
OC[C@@H]1[C@@H](c2ccc(Cl)cc2)C(c2ccc(F)cc2)=NN1c1ccccc1	Peg3 prom inh 85
Cc1cccc(/C=C2/Sc3ccc(C(=O)NCCCN4CCOCC4)cc3NC2=O)c1	Peg3 prom inh 65.2
COc1cc(CCC(=O)Nc2ccc(C)c(S(=O)(=O)N3CCCCCC3)c2)cc(OC)c1OC	TWEAK Fn14 block 51.3
CCN(CC)C(=O)Cn1cc(C(=O)C(=O)NCc2ccccn2)c2ccccc21	none
COC(=O)C(C)Nc1cccc(Br)c1 (stereo not drawn)	none (no result: Shn3 inh set2)
CC(NC(=O)CCOc1ccccc1)c1ccccc1 (stereo not drawn)	EBV LMP1 NFkB 74
CC(C)CCSc1cc(NCCO)c([N+](=O)[O-])c2nonc12	none
N#Cc1nc(Cl)c(Cl)c(NN)c1Cl	TROY signal inh 62
COc1ccc(CCN(C)C(=O)CNC(=O)Cc2cccc3ccccc23)cc1OC	none
CC(=O)Nc1ccc(NC(=O)Cn2nc(C(=O)Nc3ccc(C)cc3)ccc2=O)cc1	none
O=c1[nH]c(NCc2ccccc2)nc2c1CCC2	none
N=C1SCC(=O)N1c1ncc(Cc2cccc(Cl)c2)s1	TROY signal inh 67, TWEAK Fn14 block 102
Cc1ccc(-c2csc3ncnc(SCC(=O)O)c23)cc1	none

High-throughput results (PubChem)
